Our source for the Potency values is PubChem BioAssay (Tox21).

Test [1] can be described thus: qHTS assay to identify aromatase inhibitors - cell viability counter screen (AID 743084).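 Also: cells stimulated with testosterone during compound exposure; nearly all actives have a fitted effect of over 55% in size.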 Also: potency is read from the fitted curve at half-maximal effect. On the technique in general: Quantitative high-throughput screening tests each substance at several concentrations.
Test [2] in a line: qHTS assay to identify small molecule that activate the aryl hydrocarbon receptor (AhR) signaling pathway - cell viability counter screen (AID 743086). Also: nearly all actives have a fitted effect of over 45% in size. Also: potency is read from the fitted curve at half-maximal effect. In a few lines: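 Cytotoxicity counter screen: CellTiter-Fluor signal (30 min, 37 C) in 4000 HepG2 cells/well carrying the DRE-luciferase reporter, following 24 h compound exposure at 37 C.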
The target of test [3] is Peroxisome proliferator-activated receptor gamma (Homo sapiens) (UniProt P37231). Kind of test: qHTS assay to identify small molecule agonists of the peroxisome proliferator-activated receptor gamma (PPARg) signaling pathway (AID 743094; active = well fitted activation curve with a large enough effect in the signal ratio in the repeat runs, not every such curve was filed as active; the % refers to the signal ratio). In a few lines:
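HEK293H PPARg-bla cells, 5 h settle at 37C/5% CO2; compound (DMSO) 17 h, 37C; B/G FRET substrate 1 h RT; fluorescence intensity read-out. qHTS format.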

Test [4] has the same target. Description: qHTS assay to identify small molecule antagonists of the peroxisome proliferator-activated receptor gamma (PPARg) signaling pathway (AID 743191; calls by dose curve; also: nearly all actives have a fitted effect of over 30% in size; also: potency is read from the fitted curve at half-maximal effect). In outline:
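Beta-lactamase reporter under UAS control in HEK293H PPARg-bla cells; compound treatment 17 h at 37C. Read-out: fluorescence intensity after 1 h room-temperature incubation with LiveBLAzer B/G FRET substrate.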

Test [5] can be described thus: qHTS assay to identify small molecule antagonists of the peroxisome proliferator-activated receptor gamma (PPARg) signaling pathway - cell viability counter screen (AID 743194). Also: nearly all actives have a fitted effect of over 55% in size. Also: potency is read from the fitted curve at half-maximal effect. Conditions: Potency: co-treated with 50 nM rosiglitazone unless noted. In outline:
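Viability was measured as CellTiter-Glo luminescence in GeneBLAzer PPARg UAS-bla HEK293H cells. These cells had been exposed 17 h at 37 C to compounds together with rosiglitazone at 50 nM final, with the beta-lactamase readout taken in the same wells.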

Test [6] in a line: qHTS assay for small molecule agonists of the antioxidant response element (ARE) signaling pathway - cell viability counter screen (AID 743203; calls by dose curve; also: nearly all actives have a fitted effect of over 55% in size; also: potency is read from the fitted curve at half-maximal effect). In a few lines:
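Luminescence read-out (CellTiter-Glo, 30 min at room temperature) measured cell viability in the same wells as the ARE beta-lactamase reporter. HepG2 ARE-bla cells were treated with compounds for 16 hrs at 37C/5% CO2.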

The nature of test [7]: qHTS assay for small molecule activators of the heat shock response signaling pathway - cell viability counter screen (AID 743209). Also: nearly all actives have a fitted effect of over 50% in size. Also: potency is read from the fitted curve at half-maximal effect. In outline: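 HSE-bla HeLa; 1500 cells/well; overnight 37 C, 5% CO2; compound 5 h 37 C; LiveBLAzer B/G substrate 2.5 h RT; CellTiter-Glo 30 min RT; luminescence.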
The nature of test [8]: qHTS assay for small molecule activators of the heat shock response signaling pathway (AID 743210; active = well fitted activation curve with a large enough effect in the signal ratio in the repeat runs, with a control signal flat, not every such curve was filed as active; the % refers to the signal ratio;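 also: HeLa cells with beta-lactamase reporter driven by heat shock elements; series mostly up to about 63 µM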). In outline: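 Fluorescence from a cleaved B/G FRET substrate (2.5 h, room temp) reports HSE-driven beta-lactamase in HeLa cells treated 5 h at 37 C with DMSO-dissolved compounds.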
In test [9] the target is Aryl hydrocarbon receptor (Homo sapiens) (UniProt P35869). Kind of test: qHTS assay to identify small molecule that activate the aryl hydrocarbon receptor (AhR) signaling pathway (AID 743085). Also: nearly all actives have a fitted effect of over 15% in size. Also: potency is read from the fitted curve at half-maximal effect.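 As to activation: HG2L7.5c1 human HepG2 liver cells with stably integrated DRE-driven firefly reporter; series mostly up to about 70 µM.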 In outline:
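Reporter assay in engineered HepG2 line HG2L7.5c1, whose plasmid carries twenty dioxin responsive elements upstream of firefly luciferase. Treatment lasted 24 h at 37C; ONE-Glo luminescence gauged induction.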

A short description of test [10]: qHTS assay for small molecule agonists of the antioxidant response element (ARE) signaling pathway (AID 743202; active = well fitted activation curve with a large enough effect in the signal ratio in the repeat runs, not every such curve was filed as active; the % refers to the signal ratio). In a few lines:
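Beta-lactamase reporter activity, read as fluorescence intensity, reflects ARE/Nrf2 pathway induction in HepG2 cells after 16 h compound exposure at 37 C; substrate loading was 2 h at room temperature.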

Values joined by “and” are separate entries in the source; they are usually repeats but may differ in a detail not shown here. Equal values may be shown once. Results filed as inconclusive are left out. Some structures have more than one record in an assay (separate samples or runs), and their calls can disagree. Active and inactive are the calls of the source. Unless noted, calls follow the shape of the dose curve; as a rule, active = well fitted curve in the direction sought with a large enough effect in the repeat runs; inconclusive = weak or mixed curves; inactive = no such curve, though single readings can be large; an effect the other way counts as inactive or inconclusive.

Sequence of Aryl hydrocarbon receptor (Homo sapiens) (P35869 whole entry, looked up): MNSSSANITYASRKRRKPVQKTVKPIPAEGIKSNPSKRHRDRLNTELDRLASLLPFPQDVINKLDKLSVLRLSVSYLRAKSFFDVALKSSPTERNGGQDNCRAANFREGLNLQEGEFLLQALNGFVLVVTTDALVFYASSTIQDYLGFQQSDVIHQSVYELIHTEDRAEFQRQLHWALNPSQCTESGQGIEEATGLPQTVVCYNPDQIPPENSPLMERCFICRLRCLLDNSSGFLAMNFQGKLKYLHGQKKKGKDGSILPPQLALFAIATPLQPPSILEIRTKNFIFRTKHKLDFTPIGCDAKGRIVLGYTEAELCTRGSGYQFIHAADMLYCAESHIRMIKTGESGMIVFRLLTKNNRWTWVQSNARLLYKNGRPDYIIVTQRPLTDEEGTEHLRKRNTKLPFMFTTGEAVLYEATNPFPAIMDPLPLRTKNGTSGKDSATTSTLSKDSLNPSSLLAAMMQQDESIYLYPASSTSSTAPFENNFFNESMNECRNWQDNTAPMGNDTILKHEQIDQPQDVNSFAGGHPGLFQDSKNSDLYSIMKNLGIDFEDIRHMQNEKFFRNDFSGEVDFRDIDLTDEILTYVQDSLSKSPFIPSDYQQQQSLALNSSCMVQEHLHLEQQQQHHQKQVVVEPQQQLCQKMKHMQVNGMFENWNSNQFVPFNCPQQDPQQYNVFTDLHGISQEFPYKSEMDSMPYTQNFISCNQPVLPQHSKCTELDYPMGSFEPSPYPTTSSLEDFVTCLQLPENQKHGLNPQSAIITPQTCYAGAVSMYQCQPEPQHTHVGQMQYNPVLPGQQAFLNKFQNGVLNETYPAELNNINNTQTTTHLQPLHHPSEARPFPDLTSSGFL
Sequence of Peroxisome proliferator-activated receptor gamma (Homo sapiens) (P37231 whole entry, looked up): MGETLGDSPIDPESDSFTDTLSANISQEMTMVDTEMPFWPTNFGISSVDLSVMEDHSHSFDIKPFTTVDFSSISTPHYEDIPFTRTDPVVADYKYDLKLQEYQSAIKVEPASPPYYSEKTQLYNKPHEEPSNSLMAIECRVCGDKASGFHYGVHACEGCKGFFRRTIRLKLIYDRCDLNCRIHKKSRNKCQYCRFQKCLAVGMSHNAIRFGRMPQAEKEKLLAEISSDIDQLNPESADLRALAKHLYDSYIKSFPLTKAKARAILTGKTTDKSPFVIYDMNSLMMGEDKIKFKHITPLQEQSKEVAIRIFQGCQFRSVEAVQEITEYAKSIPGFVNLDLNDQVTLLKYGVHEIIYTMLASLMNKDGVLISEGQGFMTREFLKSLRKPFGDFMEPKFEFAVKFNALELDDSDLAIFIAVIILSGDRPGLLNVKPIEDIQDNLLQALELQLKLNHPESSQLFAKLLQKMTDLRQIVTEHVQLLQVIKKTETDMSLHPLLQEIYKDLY

`O=[N+]([O-])/N=C1\NCCN1Cc1ccc(Cl)nc1`: the Potency entry in [1], in test [2], in test [3], in [4], in test [5] and in test [6] was “inactive” in each case. The Potency entry in test [7] and in [8] was “inactive” in each case.

`CCC/C=N/O`: the Potency entry in [1], in test [9], in [2], in test [3], in test [6] and in [7] was “inactive” in each case. Further, in test [8], the Potency entry is “inactive”.

As to `CCC(=O)Nc1ccc(Cl)c(Cl)c1`, the Potency entry in test [1], in [2], in test [3], in test [6], in [7] and in [8] was “inactive” each time. The Potency in test [9] is 54.5 µM (active).

As to `CCC[CH2][Sn]([Cl])([Cl])[CH2]CCC`, the Potency is 1.39 µM (active) and 686 nM (active) in test [1]; 1.39 µM (active) and 486 nM (active) in test [2]; 882 nM (active) and 43.6 nM (active) in test [5]; 276 nM (active) and 34.4 nM (active) in test [6]; 54.9 nM (active) in test [7]. Also, in [9], the Potency result is “inactive”.

`N#CC(c1ccccc1)c1ccccc1`: the Potency entry in test [1], in test [2], in test [3], in test [4], in test [10] and in test [6] was “inactive” in each case. Further, the Potency result in test [7] and in [8] was “inactive” throughout.

Turning to `CC(C)Nc1ccc(Nc2ccccc2)cc1`, the Potency is 30.5 µM (active) and 54.5 µM (active) in test [1]; “inactive and 2.17 µM (active)” in test [9]. In addition, the Potency result in test [6] and in test [7] was “inactive” each time.

For the compound `O=C1C(Cl)=C(Cl)C(=O)c2ccccc21`, the Potency is 4.34 µM (active) and 27.3 µM (active) in test [1]; 17.3 µM (active) and 10.9 µM (active) in [9]; 68.8 µM (active) and 21.7 µM (active) in [6]; 27.6 µM (active) and 12.3 µM (active) in test [7].

Turning to `OC(c1ccc(Cl)cc1)(c1cncnc1)c1ccccc1Cl` (configuration not stated), the Potency entry in test [1], in test [9], in test [2], in test [5], in [6] and in test [7] was “inactive” in each case. In addition, the Potency entry in test [8] was “inactive”. Also, the Potency in test [4] was 54.9 µM (active).
